# Results filed as inconclusive are left out. Calls of active or inactive are those of the source. The call rests on the fitted dose curve; in most records, active means well fitted inhibition curve with a large enough effect in the repeat runs; inconclusive means weak or mixed curves; inactive means no such curve, though single readings can be large or run the other way.
# Target: Cytochrome P450 2D6 (Homo sapiens) (UniProt P10635)
# Assay: Cytochrome P450 Family 2 Subfamily D Member 6 (CYP2D6) small molecule antagonists: luciferase reporter qHTS assay (AID 1671196); further: nearly all actives have a fitted effect of over 50% in size
# Conditions: P450-Glo CYP2D6 enzyme assay, luciferin luminescence, 1 h; series mostly up to 115 µM
# How it was run: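 Cell-free P450-Glo system: CYP2D6 with proluciferin substrate was pre-incubated with compound for 10 min, then reacted with NADPH regeneration for 1 h at room temperature. Luciferin product was detected after 20 min, and data were reported as relative luminescence units.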
# Potency means the concentration at half of the fitted maximal effect.
# Chain of Cytochrome P450 2D6 (Homo sapiens) (P10635 whole entry, looked up): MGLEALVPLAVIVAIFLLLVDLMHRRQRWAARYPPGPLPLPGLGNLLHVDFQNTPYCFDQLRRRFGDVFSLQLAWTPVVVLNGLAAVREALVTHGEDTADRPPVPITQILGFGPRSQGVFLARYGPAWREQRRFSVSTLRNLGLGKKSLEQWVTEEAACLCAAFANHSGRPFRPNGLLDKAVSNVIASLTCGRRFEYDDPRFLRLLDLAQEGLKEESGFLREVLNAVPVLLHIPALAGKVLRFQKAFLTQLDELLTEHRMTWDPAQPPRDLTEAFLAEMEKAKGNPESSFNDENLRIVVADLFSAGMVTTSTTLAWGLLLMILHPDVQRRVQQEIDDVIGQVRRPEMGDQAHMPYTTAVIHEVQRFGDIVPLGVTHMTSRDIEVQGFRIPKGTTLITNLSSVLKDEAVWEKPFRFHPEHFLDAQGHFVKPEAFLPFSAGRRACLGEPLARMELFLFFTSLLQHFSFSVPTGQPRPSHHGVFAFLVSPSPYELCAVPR
row,SMILES,Potency
1,COCCC(=O)OC,inactive
2,O=C1CCC/C=C\CCCCCCCCCC1,inactive
3,CC(C)(C)c1cc(CCC(=O)OCCSCCOC(=O)CCc2cc(C(C)(C)C)c(O)c(C(C)(C)C)c2)cc(C(C)(C)C)c1O,inactive
4,O[Si](c1ccccc1)(c1ccccc1)c1ccccc1,inactive
5,CC1(C)[C@H](C(=O)OCc2cccc(Oc3ccccc3)c2)[C@@H]1C=C(Cl)Cl,inactive
6,C=C(C)CCO,inactive
7,CCCCCCCCCC[N+](C)(CCCCCCCCCC)CCC[Si](OC)(OC)OC,3.17 µM (active)
8,O=[N+]([O-])c1ccc(O)c2ncccc12,inactive
9,O=C(Cl)c1ccc(Cl)cc1Cl,inactive
10,NCc1cccc(C2CCN(C(=O)c3ccc(C#Cc4ccccc4F)o3)CC2)c1,20 µM (active)
11,N#Cc1ccc(C/C(=N/NC(=O)Nc2ccc(OC(F)(F)F)cc2)c2cccc(C(F)(F)F)c2)cc1,39.9 µM (active)
12,O=C1CCCCCCCCCCCCCC1,inactive

# Target: Cytochrome P450 2C19 (Homo sapiens) (UniProt P33261)
# Sequence (P33261 whole entry, looked up): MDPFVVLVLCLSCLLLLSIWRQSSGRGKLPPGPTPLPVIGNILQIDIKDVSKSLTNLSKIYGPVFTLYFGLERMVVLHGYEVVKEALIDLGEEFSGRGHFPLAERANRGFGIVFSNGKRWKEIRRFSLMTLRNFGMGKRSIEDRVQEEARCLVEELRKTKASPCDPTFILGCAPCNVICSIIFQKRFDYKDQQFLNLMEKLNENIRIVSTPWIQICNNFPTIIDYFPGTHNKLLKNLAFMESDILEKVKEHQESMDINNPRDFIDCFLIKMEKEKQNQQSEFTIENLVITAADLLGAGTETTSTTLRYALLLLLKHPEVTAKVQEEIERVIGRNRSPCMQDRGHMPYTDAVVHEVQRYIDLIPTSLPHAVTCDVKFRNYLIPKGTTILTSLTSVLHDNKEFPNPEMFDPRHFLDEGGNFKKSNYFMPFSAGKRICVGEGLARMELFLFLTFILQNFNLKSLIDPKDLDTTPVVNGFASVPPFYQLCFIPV
# Assay: Cytochrome P450 Family 2 Subfamily C Member 19 (CYP2C19) small molecule antagonists: luciferase reporter qHTS assay (AID 1671197); further: nearly all actives have a fitted effect of over 65% in size
# Conditions: P450-Glo CYP2C19 enzyme, luciferin luminescence, 1 h; series mostly up to 115 µM
# How it was run: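 Enzyme-substrate mix with proluciferin substrate (P450-Glo CYP2C19 system) preincubated with compounds 10 min at room temperature; NADPH regeneration solution added, 37C for 1 h; detection reagent stops reaction, luminescence read after 20 min. Ketoconazole positive control.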
row,SMILES,Potency
1,C=Cc1ccc(O)c(OC)c1,79.6 µM (active)
2,COCCC(=O)OC,inactive
3,CC(C)(C)c1cc(CCC(=O)OCCSCCOC(=O)CCc2cc(C(C)(C)C)c(O)c(C(C)(C)C)c2)cc(C(C)(C)C)c1O,8.71 µM (active)
4,C[C@H]1O[C@@H](O[C@H]2CC[C@@]3(C)[C@H](CC[C@@H]4[C@@H]3C[C@@H](O)[C@]3(C)[C@@H](C5=CC(=O)OC5)CC[C@]43O)C2)C[C@H](O)[C@@H]1O[C@H]1C[C@H](O)[C@H](O[C@H]2C[C@H](O)[C@H](O[C@@H]3O[C@H](CO)[C@@H](O)[C@H](O)[C@H]3O)[C@@H](C)O2)[C@@H](C)O1,inactive
5,O[Si](c1ccccc1)(c1ccccc1)c1ccccc1,0.502 µM (active)
6,c1ccc2c(c1)-c1ccc3ccc4cccc5cc-2c1c3c45,inactive
7,CCCCCCCCCCCCCCCCCCNC(=O)OC1CCN(C(=O)OC[C@H](COC(=O)N(Cc2cccc[n+]2CC)C(=O)c2ccccc2OC)OC)CC1,43.6 µM (active)
8,CCNc1nc(NC(C)(C)C)nc(OC)n1,35.6 µM (active)
9,CC1(C)[C@H](C(=O)OCc2cccc(Oc3ccccc3)c2)[C@@H]1C=C(Cl)Cl,inactive
10,CCOc1nc(F)cc2nc(S(=O)(=O)Nc3c(Cl)cccc3C(=O)OC)nn12,inactive
11,C=C(C)CCO,inactive
12,CC/C(=C(/c1ccc(O)cc1)c1ccc(OCCN(C)C)cc1)c1ccccc1,37.2 µM (active)
13,CCCCCCCCCC[N+](C)(CCCCCCCCCC)CCC[Si](OC)(OC)OC,50.2 µM (active)
14,O=[N+]([O-])c1ccc(O)c2ncccc12,inactive
15,Oc1cccc2c(O)cccc12,17.8 µM (active)
16,NCc1cccc(C2CCN(C(=O)c3ccc(C#Cc4ccccc4F)o3)CC2)c1,2 µM (active)
17,C=C1C(CCl)(CCl)C2(Cl)C(Cl)C(Cl)C1(Cl)C2(Cl)Cl (stereo not drawn),1.76 µM (active)
18,N#Cc1ccc(C/C(=N/NC(=O)Nc2ccc(OC(F)(F)F)cc2)c2cccc(C(F)(F)F)c2)cc1,12.6 µM (active)

# Target: Cytochrome P450 2C9 (Homo sapiens) (UniProt P11712)
# Sequence (P11712 whole entry, looked up): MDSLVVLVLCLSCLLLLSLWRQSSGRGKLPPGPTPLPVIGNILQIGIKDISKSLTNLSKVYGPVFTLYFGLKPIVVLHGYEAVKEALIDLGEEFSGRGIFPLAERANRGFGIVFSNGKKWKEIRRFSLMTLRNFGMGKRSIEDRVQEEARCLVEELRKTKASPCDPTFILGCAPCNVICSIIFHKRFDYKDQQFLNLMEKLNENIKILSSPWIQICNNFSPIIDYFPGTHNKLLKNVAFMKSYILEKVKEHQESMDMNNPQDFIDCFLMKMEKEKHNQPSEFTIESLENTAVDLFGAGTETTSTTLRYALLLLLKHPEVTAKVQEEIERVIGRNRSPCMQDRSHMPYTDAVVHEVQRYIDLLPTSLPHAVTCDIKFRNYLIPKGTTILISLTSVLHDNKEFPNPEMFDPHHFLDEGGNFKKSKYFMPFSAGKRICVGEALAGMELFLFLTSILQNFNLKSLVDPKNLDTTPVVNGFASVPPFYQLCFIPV
# Assay: Cytochrome P450 Family 2 Subfamily C Member 9 (CYP2C9) small molecule antagonists: luciferase reporter qHTS assay (AID 1671198); further: nearly all actives have a fitted effect of over 50% in size
# Conditions: P450-Glo CYP2C9 enzyme assay, luciferin luminescence; series mostly up to 115 µM
# How it was run: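 CYP2C9 activity was measured with a P450-Glo proluciferin substrate. Enzyme–substrate mix was held with compound for 10 min at room temperature, then NADPH regeneration solution was added for 1 h at 37C. Luciferin product was read as luminescence.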
row,SMILES,Potency
1,C=Cc1ccc(O)c(OC)c1,31.7 µM (active)
2,COCCC(=O)OC,inactive
3,CC(C)(C)c1cc(CCC(=O)OCCSCCOC(=O)CCc2cc(C(C)(C)C)c(O)c(C(C)(C)C)c2)cc(C(C)(C)C)c1O,2.19 µM (active)
4,C[C@H]1O[C@@H](O[C@H]2CC[C@@]3(C)[C@H](CC[C@@H]4[C@@H]3C[C@@H](O)[C@]3(C)[C@@H](C5=CC(=O)OC5)CC[C@]43O)C2)C[C@H](O)[C@@H]1O[C@H]1C[C@H](O)[C@H](O[C@H]2C[C@H](O)[C@H](O[C@@H]3O[C@H](CO)[C@@H](O)[C@H](O)[C@H]3O)[C@@H](C)O2)[C@@H](C)O1,inactive
5,O[Si](c1ccccc1)(c1ccccc1)c1ccccc1,0.564 µM (active)
6,CCCCCCCCCCCCCCCCCCNC(=O)OC1CCN(C(=O)OC[C@H](COC(=O)N(Cc2cccc[n+]2CC)C(=O)c2ccccc2OC)OC)CC1,30.9 µM (active)
7,CCNc1nc(NC(C)(C)C)nc(OC)n1,inactive
8,CC1(C)[C@H](C(=O)OCc2cccc(Oc3ccccc3)c2)[C@@H]1C=C(Cl)Cl,inactive
9,C=C(C)CCO,inactive
10,CC/C(=C(/c1ccc(O)cc1)c1ccc(OCCN(C)C)cc1)c1ccccc1,37.2 µM (active)
11,CCCCCCCCCC[N+](C)(CCCCCCCCCC)CCC[Si](OC)(OC)OC,35.6 µM (active)
12,O=[N+]([O-])c1ccc(O)c2ncccc12,38.9 µM (active)
13,Oc1cccc2c(O)cccc12,22.4 µM (active)
14,c1ccc2cc3c4ccccc4c4ccccc4c3cc2c1,inactive
15,NCc1cccc(C2CCN(C(=O)c3ccc(C#Cc4ccccc4F)o3)CC2)c1,0.071 µM (active)
16,C=C1C(CCl)(CCl)C2(Cl)C(Cl)C(Cl)C1(Cl)C2(Cl)Cl (stereo not drawn),15.7 µM (active)
17,N#Cc1ccc(C/C(=N/NC(=O)Nc2ccc(OC(F)(F)F)cc2)c2cccc(C(F)(F)F)c2)cc1,22.4 µM (active)
18,O=C1CCCCCCCCCCCCCC1,inactive

# Reference: PubChem BioAssay (Tox21)
